# Results from PubChem BioAssay (NCATS).
# Records with an inconclusive call do not appear. Entries that show only a call come without a potency. Calls of active or inactive are those of the source. Unless noted, the call rests on the fitted dose curve; in most records, active means well fitted curve in the direction sought with a large enough effect; inconclusive means small, poorly fitted or top-dose-only effect, or another doubt; inactive means no such curve, though single readings can be large; an effect the other way counts as inactive or inconclusive.
# Tests used:
# [1] = ZIKV-mCherry secondary qHTS for Zika virus inhibitors (AID 1347158); further: top concentration of the series differs between compounds
# Summary of the method: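 Compounds were tested in Vero monkey kidney cells infected with recombinant mCherry-expressing Zika virus at MOI 1 for 48-72 h at 37 °C. Fixed cells were nuclear-stained and imaged, and infection rate was taken as the fraction of mCherry-positive cells.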
# [2] = tested on: Zika virus NS2B-NS3 protease (linked construct); test: 384 well plate NINDS Rhodamine confirmatory qHTS for Zika virus inhibitors (AID 1347164);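 further: fluorescence from protease cleavage of Ac-LKRR-rhodamine 110 substrate; nearly all actives have a fitted effect of over 65% in size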; further: potency means the concentration at half of the fitted maximal effect; on activity change, negative = inhibition: top concentration of the series differs between compounds
# Summary of the method: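 Enzyme (final 5/30/60 nM) + cpd (DMSO), ~15 min; add Ac-LKRR-Rd 10 microM final; 25 min RT, dark; FI ex 485/em 538; normalized to no-enzyme, no-inhibitor ctrls; aprotinin intraplate ctrl.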
# [3] = Tertiary RLuc qRT-PCR qHTS assay for Zika virus inhibitors (AID 1347169); further: top concentration of the series differs between compounds; nearly all actives have a fitted effect of over 55% in size
# Summary of the method: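 Vero, 1,000 cells/well, o/n 37 C; cpd pinned in DMSO; ZIKV-RLuc Cambodian, MOI 1-2, 48-72 h 37 C; live-cell RLuc substrate, lum read at 1-1.5 h.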
# [4] = Confirmatory screen GU Rhodamine qHTS for Zika virus inhibitors qHTS (AID 1347157); further: nearly all actives have a fitted effect of over 70% in size; further: potency means the concentration at half of the fitted maximal effect
# Summary of the method: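 Percent inhibition came from the 15-min rise in Rhodamine110 fluorescence (1.5 microM substrate, ~15% conversion), normalized to no-inhibitor and no-enzyme wells and Hill-fitted. Unlinked protease, 25 nM, pH 8.0 Tris buffer; compounds up to 114 microM, 15-min preincubation.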
# [5] = tested on: Zika virus NS2B-NS3 protease (linked); test: 384 well plate NINDS AMC confirmatory qHTS for Zika virus inhibitors (AID 1347163); further: nearly all actives have a fitted effect of over 50% in size; further: potency means the concentration at half of the fitted maximal effect;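 on activity change, negative = inhibition: linked protease at 5 30 or 60 nM final depending on run; fluorescence of AMC released from Ac-VKTGKR-AMC peptide cleaved by the protease; top concentration of the series differs between compounds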
# Summary of the method: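 Fluorescence at 355/460 nm was read after 25 minutes of cleavage of 30 microM Ac-VKTGKR-AMC at room temperature, in the dark. Before substrate addition, compounds (up to 1 mM final) sat ~15 minutes with 5, 30 or 60 nM linked protease. Signals were normalized to no-enzyme and no-inhibitor wells.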
# [6] = target: Cytochrome P450 3A4 (Homo sapiens) (UniProt P08684); test: qHTS Assay for Inhibitors and Substrates of Cytochrome P450 3A4 (AID 884); further: nearly all actives have a fitted effect of over 50% in size
# Summary of the method: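 Luminescent readout of luciferin produced by CYP3A4 (20 nM) dealkylation of Luciferin-PPXE, 25 uM (its KM). NADPH-driven reaction ran 60 min at RT after 10 min compound preincubation; data scaled to 57 uM ketoconazole as 100% inhibition.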
# [7] = Confirmation and Secondary Assay for Modulators of Hemoglobin Beta Chain Splicing at IVS2 654 locus (AID 910);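 further: HeLa cells stably carrying EGFP split by mutant beta-globin IVS2-654 intron; per-well total GFP intensity by laser scanning cytometry after 2-day treatment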
# Summary of the method: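 Readout: per-well total peak green fluorescence (488 nm ex, 500–520 nm em) from objects 5–250 µm, reflecting correct splicing of an EGFP-654 reporter. Compounds were applied for 2 days at 37 °C to overnight-plated HeLa EGFP-654 cells; controls were DMSO and 500 nM IVS2-654 PNA.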
# [8] = Confirmation and Secondary Assay for Modulators of Hemoglobin Beta Chain Splicing at IVS2 705 locus (AID 930);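 further: HeLa cells stably expressing the EGFP-705 splicing reporter; GFP fluorescence per well restored by corrected splicing of the IVS2-705 intron in EGFP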
# Summary of the method: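 Fluorescence gain (488 nm laser, 500-520 nm PMT) reflects restored correct splicing of a mutant IVS2-705 intron inside EGFP in stably transfected HeLa cells after 2-day compound treatment.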
# [9] = qHTS Assay for Lipid Storage Modulators (AID 1519; calls by dose curve); details: Drosophila S3 cells, BODIPY lipid droplet/cell ratio, laser cytometry, cells loaded with oleic acid
# Summary of the method: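 Cells seeded at 5,000 per well were treated with compounds over a concentration series and loaded with oleic acid (400 uM, as added). Lipid droplet fluorescence (488 nm excitation, 500-530 nm channel) was read by laser-scanning cytometry and normalized to 20 uM Triacsin C.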
# [10] = target: Ubiquitin carboxyl-terminal hydrolase 1 (Homo sapiens) (UniProt O94782); test: Inhibitors of USP1/UAF1: Pilot qHTS (AID 504865); further: potency means the concentration at half of the fitted maximal effect; nearly all actives have a fitted effect of over 35% in size
# Summary of the method: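 In 50mM HEPES pH 7.8 containing 0.5mM EDTA, 1mM TCEP, 0.1 mg/ml BSA and 0.01% Tween-20, 1nM USP1/UAF1 is exposed to compound for 15 min, then Ub-Rho (150nM final) is added and fluorescence is read over time.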
# [11] = Confirmatory screen NINDS Rhodamine qHTS for Zika virus inhibitors (AID 1347161); further: nearly all actives have a fitted effect of over 60% in size; further: potency means the concentration at half of the fitted maximal effect;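 on activity change, negative = inhibition: purified Zika NS2B-NS3 protease with linked NS2B cofactor domain and Rhodamine110 peptide substrate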
# Summary of the method: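 Percent inhibition, normalized to uninhibited and enzyme-free controls, is fitted to a 4-parameter Hill equation. Fluorescence change comes from a 15-min cleavage of 1.5 microM bis-peptide Rhodamine110 substrate by 25 nM linked NS2B-NS3 at room temperature.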
# [12] = Primary qHTS for small molecule stabilizers of the endoplasmic reticulum resident proteome: Secreted ER Calcium Modulated Protein (SERCaMP) assay (AID 1508630)
# Summary of the method: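 The SH-SY5Y reporter protocol was run at 3 concentrations up to 38.3 uM (primary) or 11 concentrations (follow-up): 16 h compound, 100 nM thapsigargin for 4 h, then extracellular luciferase luminescence.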
# [13] = target: Cytochrome P450 2D6 (Homo sapiens) (UniProt P10635); test: Cytochrome P450 family 2 subfamily D member 6 (CYP2D6) small molecule antagonists: luciferase biochemical (cell-free) qHTS assay (AID 1645840; active means well fitted curve in the direction sought with a large enough effect in the repeat runs; an effect the other way counts as inactive or inconclusive; further: potency means the concentration at half of the fitted maximal effect; nearly all actives have a fitted effect of over 55% in size)
# Summary of the method: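 P450-Glo CYP2D6 system: proluciferin substrate converted by enzyme to luciferin, read by luminescence proportional to activity. Enzyme-substrate mix with compound 10 min at room temperature, then NADPH regeneration 1 h before detection reagent.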
# [14] = target: Cytochrome P450 2C9 (Homo sapiens) (UniProt P11712); test: Cytochrome P450 family 2 subfamily C member 9 (CYP2C9) small molecule antagonists: luciferase biochemical (cell-free) qHTS assay (AID 1645842; active means well fitted curve in the direction sought with a large enough effect in the repeat runs; an effect the other way counts as inactive or inconclusive; further: potency means the concentration at half of the fitted maximal effect; nearly all actives have a fitted effect of over 55% in size)
# Summary of the method: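 P450-Glo CYP2C9 system: proluciferin substrate with enzyme in mix containing 0.4% BSA, 10 min at room temperature, then NADPH regeneration solution added and incubated 1 h at 37C. Detection reagent stopped reaction; luminescence read after 20 min as RLU.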
# [15] = tested on: Zika virus NS2B-NS3 protease (unlinked complex); test: Primary screen GU Rhodamine qHTS for Zika virus inhibitors: Unlinked NS2B-NS3 protease assay (AID 1347159); further: nearly all actives have a fitted effect of over 60% in size
# Summary of the method: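 In dose–response format, inhibition of unlinked protease (25 nM) was measured with 1.5 microM bis-peptide Rhodamine110 substrate. Aprotinin served as the intraplate control.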
# [16] = tested on: Zika virus NS2B-NS3 protease (linked construct); test: Primary screen NINDS Rhodamine qHTS for Zika virus inhibitors (AID 1347160); further: nearly all actives have a fitted effect of over 55% in size
# Summary of the method: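 Each compound, titrated, sat 15 min with 25 nM linked protease before 1.5 microM Rhodamine110 substrate went in. Fluorescence gain over the next 15 min, in pH 8.0 Tris with Tween 20, gave Hill-fitted curves.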
# [17] = target: Phospholipid hydroperoxide glutathione peroxidase GPX4 (Homo sapiens) (UniProt P36969); test: Primary qHTS Assay for Inhibitors of Recombinant Selenoprotein Glutathione Peroxidase 4 (GPX4) (AID 1845192); details: outcome: dose series up to 50 µM unless noted; further: nearly all actives have a fitted effect of over 65% in size
# Summary of the method: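 NADPH consumption followed by fluorescence at 340/450 nm, t=0 and after 15 min at room temperature. Reaction started with cumene hydroperoxide (0.5 mM final) after 30 min compound–GPX4 preincubation; final 200 nM GPX4, 100 nM GR, 1 mM GSH, 0.5 mM NADPH.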
# [18] = target: Luciferin 4-monooxygenase (Photinus pyralis) (UniProt P08659); test: Primary firefly luciferase (FLuc) qHTS assay for identification of artifact compounds. (AID 1845220); further: nearly all actives have a fitted effect of over 60% in size
# Summary of the method: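 Compounds sat 15 min at room temperature with 10 uM luciferin and 10 uM ATP (pH 7.6 Tris acetate). Firefly luciferase (10 nM final) was then added, and luminescence was read 5 min later. Data normalized to no-enzyme and DMSO controls were Hill-fitted.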
# [19] = Primary fluorescence-based thiol-reactive (MSTI) qHTS assay for identification of artifact compounds. (AID 1845221);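 further: thiol-reactive compounds lower the probe fluorescence signal; nearly all actives have a fitted effect of over 65% in size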
# Summary of the method: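 Curve-fitted percent inhibition (4-parameter Hill) derived from fluorescence, Ex 525/Em 598 nm, scaled with Acetyl-MSTI and MSTI; 1 h incubation at room temperature.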
# [20] = Primary redox qHTS assay for identification of artifact compounds. (AID 1845223)
# Summary of the method: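 Redox-cycling detection via DTT (250 uM final) oxidation coupled to Amplex Red (25 uM)/HRP (250 mU/mL) in HBSS. 15 min preincubation plus 30 min after DTT, room temperature. Ex/Em 525/598 nm; 4-parameter Hill fit against DMSO and 10 uM DA3003.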
# [21] = target: Calcium and integrin-binding protein 1 (Homo sapiens) (UniProt Q99828); test: Primary qHTS for Identification of Calcium Integrin Binding Protein 1 (CIB1) Competitor (AID 1508620);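 further: GST tagged CIB1 binding a fluorescein labelled alphaIIb integrin peptide tracer; top concentration of the series differs between compounds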
# Summary of the method: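 CIB1-GST (1 uM final) and compound incubated 15 min at room temperature before adding FITC-alphaIIb peptide tracer (100 nM final). Competition for binding read by fluorescence polarization (ex 480, em 540) after another 15 min at room temperature.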
# Sequence of Phospholipid hydroperoxide glutathione peroxidase GPX4 (Homo sapiens) (P36969 whole entry, looked up): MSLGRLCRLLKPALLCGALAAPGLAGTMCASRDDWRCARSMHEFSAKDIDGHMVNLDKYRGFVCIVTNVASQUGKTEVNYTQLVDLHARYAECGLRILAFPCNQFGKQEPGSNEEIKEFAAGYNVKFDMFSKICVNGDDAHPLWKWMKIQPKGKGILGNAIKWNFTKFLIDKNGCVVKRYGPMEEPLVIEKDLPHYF
# Sequence of Ubiquitin carboxyl-terminal hydrolase 1 (Homo sapiens) (O94782 whole entry, looked up): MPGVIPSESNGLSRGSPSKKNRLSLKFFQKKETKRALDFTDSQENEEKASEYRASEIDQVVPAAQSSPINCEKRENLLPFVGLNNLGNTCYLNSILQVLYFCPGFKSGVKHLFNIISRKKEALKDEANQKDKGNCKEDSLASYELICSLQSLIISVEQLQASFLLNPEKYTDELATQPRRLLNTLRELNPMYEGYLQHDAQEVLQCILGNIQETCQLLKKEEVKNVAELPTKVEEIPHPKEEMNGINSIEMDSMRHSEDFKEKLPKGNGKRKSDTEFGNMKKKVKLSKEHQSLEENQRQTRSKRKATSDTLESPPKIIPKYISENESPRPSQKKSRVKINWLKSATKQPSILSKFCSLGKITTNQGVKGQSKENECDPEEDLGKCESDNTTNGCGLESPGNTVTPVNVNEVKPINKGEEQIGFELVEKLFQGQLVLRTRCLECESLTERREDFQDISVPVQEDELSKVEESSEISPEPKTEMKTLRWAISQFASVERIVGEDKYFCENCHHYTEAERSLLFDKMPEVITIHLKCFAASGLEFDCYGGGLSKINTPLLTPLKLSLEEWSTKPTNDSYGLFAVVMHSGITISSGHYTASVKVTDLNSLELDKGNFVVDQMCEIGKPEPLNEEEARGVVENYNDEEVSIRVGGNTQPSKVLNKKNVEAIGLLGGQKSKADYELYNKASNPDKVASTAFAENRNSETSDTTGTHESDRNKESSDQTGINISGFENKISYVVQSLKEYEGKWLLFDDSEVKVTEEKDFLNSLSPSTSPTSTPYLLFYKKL
# Sequence of Cytochrome P450 2C9 (Homo sapiens) (P11712 whole entry, looked up): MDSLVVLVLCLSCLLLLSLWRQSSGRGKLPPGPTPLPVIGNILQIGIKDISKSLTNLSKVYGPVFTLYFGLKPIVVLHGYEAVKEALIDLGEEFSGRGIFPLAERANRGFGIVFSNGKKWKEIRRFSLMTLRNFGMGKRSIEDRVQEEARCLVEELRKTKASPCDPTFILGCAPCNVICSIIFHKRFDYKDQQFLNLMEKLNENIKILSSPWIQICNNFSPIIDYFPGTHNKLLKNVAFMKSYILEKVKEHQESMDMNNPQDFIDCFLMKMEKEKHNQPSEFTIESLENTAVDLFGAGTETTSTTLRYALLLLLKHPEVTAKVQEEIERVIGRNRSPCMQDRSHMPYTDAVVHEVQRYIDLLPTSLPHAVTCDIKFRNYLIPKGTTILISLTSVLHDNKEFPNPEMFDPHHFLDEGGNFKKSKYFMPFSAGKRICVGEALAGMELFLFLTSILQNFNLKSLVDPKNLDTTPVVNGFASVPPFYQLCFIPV
# Sequence of Calcium and integrin-binding protein 1 (Homo sapiens) (Q99828 whole entry, looked up): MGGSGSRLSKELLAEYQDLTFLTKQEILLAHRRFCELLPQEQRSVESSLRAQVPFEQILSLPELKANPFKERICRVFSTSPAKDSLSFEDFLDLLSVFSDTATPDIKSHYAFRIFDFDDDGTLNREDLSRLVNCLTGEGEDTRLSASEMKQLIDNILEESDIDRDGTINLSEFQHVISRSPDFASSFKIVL
# Sequence of Cytochrome P450 2D6 (Homo sapiens) (P10635 whole entry, looked up): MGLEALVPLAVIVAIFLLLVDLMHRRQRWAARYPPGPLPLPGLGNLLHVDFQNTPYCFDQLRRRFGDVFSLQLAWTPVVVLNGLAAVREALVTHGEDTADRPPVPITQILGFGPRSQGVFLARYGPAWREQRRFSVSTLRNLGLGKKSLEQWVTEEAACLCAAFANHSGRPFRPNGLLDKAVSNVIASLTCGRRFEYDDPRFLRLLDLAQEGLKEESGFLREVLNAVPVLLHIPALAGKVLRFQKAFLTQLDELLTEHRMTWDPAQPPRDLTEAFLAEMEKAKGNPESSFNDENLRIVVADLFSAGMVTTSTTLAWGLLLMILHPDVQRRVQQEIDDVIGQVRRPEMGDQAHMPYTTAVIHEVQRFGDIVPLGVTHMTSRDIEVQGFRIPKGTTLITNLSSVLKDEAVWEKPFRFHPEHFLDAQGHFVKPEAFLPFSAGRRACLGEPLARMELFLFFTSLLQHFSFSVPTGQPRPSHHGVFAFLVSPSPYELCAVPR
# Sequence of Cytochrome P450 3A4 (Homo sapiens) (P08684 whole entry, looked up): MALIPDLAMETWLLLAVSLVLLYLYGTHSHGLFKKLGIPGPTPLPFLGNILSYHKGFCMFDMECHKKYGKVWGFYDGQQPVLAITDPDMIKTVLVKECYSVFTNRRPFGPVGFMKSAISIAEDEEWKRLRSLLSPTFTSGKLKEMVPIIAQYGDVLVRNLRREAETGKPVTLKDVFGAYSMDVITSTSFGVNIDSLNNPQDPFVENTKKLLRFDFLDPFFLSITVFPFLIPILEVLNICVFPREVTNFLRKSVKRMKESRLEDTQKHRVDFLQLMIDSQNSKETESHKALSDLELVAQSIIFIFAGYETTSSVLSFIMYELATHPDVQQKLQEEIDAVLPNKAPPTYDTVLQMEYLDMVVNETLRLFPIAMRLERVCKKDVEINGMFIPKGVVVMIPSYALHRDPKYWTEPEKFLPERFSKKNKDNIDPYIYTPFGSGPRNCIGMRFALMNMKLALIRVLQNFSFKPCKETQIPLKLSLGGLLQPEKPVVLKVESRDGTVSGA
smiles,measurement,setting,value
O=C(NCc1ccccc1Cl)c1ccc2c(O)c(S(=O)(=O)c3ccccc3)c(=O)[nH]c2c1,Potency,[1],inactive
same,Potency,[2],50.1 µM (active)
same,Potency,[3],inactive
Nc1c(N=Nc2ccc([N+](=O)[O-])cc2)c(S(=O)(=O)O)cc2cc(S(=O)(=O)O)c(/C=C/c3ccccc3)c(O)c12,Potency,[4],3.16 µM (active)
same,Potency,[5],79.4 µM (active)
same,Potency,[2],14.1 µM (active)
O=C(OC1Cc2c(O)cc(O)cc2OC1c1cc(O)c(O)c(O)c1-c1c(C2Oc3cc(O)cc(O)c3CC2OC(=O)c2cc(O)c(O)c(O)c2)cc(O)c(O)c1O)c1cc(O)c(O)c(O)c1 (configuration not stated),Potency,[6],inactive
same,outcome,[7],inactive
same,outcome,[8],inactive
same,"activity change, negative = inhibition",[9]; at 57.5 µM (top of the series),6.84% (inactive)
same,max response,[9]; measured here: cell count channel max response,16.9%
same,max response,[9]; measured here: lipid channel max response,25.4%
same,Potency,[10],50.1 µM (active)
same,Potency,[1],inactive
same,Potency,[11],20 µM (active)
same,Potency,[5],20 µM (active)
same,Potency,[2],inactive
C=C1c2c(Cl)ccc(O)c2C(O)=C2C(=O)[C@]3(O)C(O)=C(C(N)=O)C(=O)[C@@H](N(C)C)[C@@H]3[C@@H](O)C12 (some centres not stated),Potency,[1],inactive
same,Potency,[11],13.9 µM (active)
same,Potency,[5],70.8 µM (active)
same,Potency,[2],20 µM (active)
same,Potency,[12],inactive
Cc1ccc(-c2nnc(Nc3ccc(Br)cc3)c3ccccc23)cc1S(=O)(=O)NCc1nc2ccccc2[nH]1,Potency,[1],inactive
same,Potency,[5],inactive
same,Potency,[2],inactive
same,Potency,[13],3.38 µM (active)
same,Potency,[14],0.849 µM (active)
CCOC(=O)c1c(-c2ccccc2)csc1NC(=O)c1cc(-c2ccc(Cl)cc2)on1,Potency,[4],inactive
same,Potency,[11],inactive
same,Potency,[3],inactive
O=C(Nc1ccc(C(=O)OCc2cc(=O)n3nc(C4CC4)sc3n2)cc1)c1ccccc1,Potency,[4],inactive
same,Potency,[3],inactive
O=C(OCc1cc(=O)n2nc(C3CC3)sc2n1)c1ccc(NC(=O)c2ccccc2F)cc1,Potency,[1],inactive
same,Potency,[5],inactive
same,Potency,[2],inactive
same,Potency,[3],inactive
CC(C)c1nn2c(=O)cc(COC(=O)c3ccc(NC(=O)CCc4ccccc4)cc3)nc2s1,Potency,[4],inactive
same,Potency,[3],inactive
O=C(CNC(=O)c1ccccc1F)OCc1cc(=O)n2nc(C3CCCCC3)sc2n1,Potency,[4],inactive
same,Potency,[11],inactive
same,Potency,[3],inactive
C/C=C/C[C@@H](C)[C@@H](O)[C@H]1C(=O)N[C@@H](CC)C(=O)N(C)CC(=O)N(C)[C@@H](CC(C)C)C(=O)N[C@@H](C(C)C)C(=O)N(C)[C@@H](CC(C)C)C(=O)N[C@@H](C)C(=O)N[C@H](C)C(=O)N(C)[C@@H](CC(C)C)C(=O)N(C)[C@@H](CC(C)C)C(=O)N(C)[C@H](C(C)C)C(=O)N1C,Potency,[15],inactive
same,Potency,[16],inactive
same,Potency,[17],inactive
same,Potency,[18],inactive
same,Potency,[19],inactive
same,Potency,[20],inactive
O=C(Nc1ccc(C(=O)OCc2cc(=O)n3nc(C4CC4)sc3n2)cc1)c1ccc(F)cc1,Potency,[4],inactive
same,Potency,[11],inactive
same,Potency,[3],inactive
O=C(OCC#CCSc1nnc(-c2ccccc2F)o1)c1ccc(F)cc1,Potency,[4],inactive
same,Potency,[11],inactive
same,Potency,[3],inactive
same,outcome,[21],inactive
O=C(COC(=O)c1cccc(NC(=O)c2ccc(Br)cc2)c1)c1ccc(Cl)cc1,Potency,[4],inactive
same,Potency,[3],inactive
O=C(Nc1ccccc1C(=O)OCc1cc(=O)n2c3c(sc2n1)CCCC3)c1cccc(Cl)c1,Potency,[4],inactive
same,Potency,[3],inactive
O=C(OCc1cc(=O)n2nc(C3CC3)sc2n1)c1ccc(NC(=O)c2ccccc2Cl)cc1,Potency,[4],50.1 µM (active)
same,Potency,[5],inactive
same,Potency,[2],inactive
same,Potency,[3],inactive
